Test results: PubChem BioAssay (NCI)
The panel holds about 83,000 compounds, 20% with a hit somewhere; the sample as a whole holds those more often.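 How to read the values: 0–100, growth inhibition (40 = 60% inhibited); 0, no net growth; -100 to 0, cell death (-40 = 40% of starting cells died; -100 = all dead).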 Active and inactive are the calls of the source. Rule for the calls: active = growth percent below 10; inactive = the rest.

system: HCT-116 colon; assay: NCI-60 one-dose screen, 48 h (100 = growth as untreated, 0 = no growth, -100 = all killed); conditions: 10 µM unless noted

SMILES	growth
COc1ccc(C(c2cc(OC)c(OC)c(OC)c2)N2CCN(Cc3ccccc3)CC2)cc1 (stereo not given)	56.7% (inactive)
COc1ccc2nc(SCC(=O)Nc3ccccc3C)[nH]c2c1	98.9% (inactive)
N/C(=N\c1nc2ccccc2s1)NC(=NC1CCCCC1)NC1CCCCC1	0.368% (active)
CSCCC(NC(=O)c1ccccc1)C(=O)N/N=C1\S/C(=C/c2ccc(Cl)cc2)C(=O)N1C (stereo not given)	55.2% (inactive)
S=c1[nH]c2cc(Cl)ccc2o1	91.1% (inactive)
COc1ccc(-c2cc(C(=O)N3N=C(c4ccc(N)cc4)CC3c3ccccc3)c3ccccc3n2)cc1 (stereo not given)	17.8% (inactive)
Cn1c(=O)c2c(nc(NC3=NS(=O)(=O)c4ccccc43)n2Cc2ccccc2)n(C)c1=O	103% (inactive)
O=C(Nc1cccnc1Nc1ccc(Cl)cc1)c1cn(Cc2ccc(F)cc2)nn1	84.6% (inactive)
Cc1c2cc[nH]c(=O)c2c(C)c2c1[nH]c1ccc(OC(=O)c3ccccc3)cc12	22.7% (inactive)
N=C(N)c1ccc(-c2ccc(-c3ccc(Cl)cc3Cl)s2)cc1F	-36.6% (active)
COc1ccc2cc(Cn3cc[n+](Cc4ccc5ccccc5c4)c3)ccc2c1	33.7% (inactive)
COC(=O)c1c2c(n3ccc(C)cc13)C(=O)c1ccccc1C2=O	41.6% (inactive)
CNC(=O)c1cc(Oc2ccc3nc(NC(=O)Nc4ccc(Cl)c(Cl)c4)sc3c2)ccn1	-13.3% (active)
Cc1c(Cl)cccc1C(=O)Nc1nc2c(s1)CN(C(=O)Nc1cccc(C(F)(F)F)c1)CC2	13.3% (inactive)
Cc1c2cnccc2c(C)c2c1c1cc(C3OCCCO3)ccc1n2C	1.45% (active)
CC(C)c1ccc(-n2c(=S)[nH]c3sc4c(c3c2=O)CCC(=O)C4)cc1	53.5% (inactive)
O=C(Nc1cccc(NC(=O)C2CCCCC2)c1)c1ccccn1	93.6% (inactive)
O=C1NC(=O)c2c1c1c3ccccc3[nH]c1c1oc3ccc(F)cc3c21	69% (inactive)
CCOC(=O)c1ccc2c(c1)c1c(C)c3ccncc3c(C)c1n2C	0.263% (active)
COc1ccc(-c2oc(=O)ccc2-c2cc(OC)c(OC)c(OC)c2)cc1O	-30.2% (active)

SMILES	growth
COc1cc(Nc2c3ccc(Cl)cc3nc3ccc(OC)cc23)c2ncccc2c1	26% (inactive)
O=C(CCCCCCN1CC(=O)N2[C@@H](C3CCCCC3)c3[nH]c4ccccc4c3C[C@H]2C1=O)NO	27% (inactive)
C=CCN=C(N)SCCCCCCSC(N)=NCC=C	75.5% (inactive)
O=C(/C=C\c1ccco1)/C=C/c1ccco1	105% (inactive)
C#Cc1cccc(Nc2nc3ccc([N+](=O)[O-])cc3nc2Nc2cccc(C#C)c2)c1	-94.7% (active)
COc1cc(/C=C2\CN(S(=O)(=O)c3ccc(C)cc3)C/C(=C\c3cc(CN4CCCCC4)c(O)c(OC)c3)C2=O)cc(CN2CCCCC2)c1O	-70.6% (active)
O=C1/C(=C/c2ccc(Br)cc2)COc2ccc(O)c(O)c21	-15.9% (active)
O=C1CC2C=CCN2C=C1NC(=O)C1CCCCC1 (stereo not given)	94.8% (inactive)
CCN(CC)CCOc1nc2c3ccc(Cl)cc3nn2c2ccccc12	5.87% (active)
COc1ccc2c(O)c(/C=C3\N=Nc4ccccc43)oc2c1C[C@H]1CCNC[C@H]1F	26.7% (inactive)
CCCCCCC(=O)Nc1ncc(Cc2ccc(C)cc2)s1	33.3% (inactive)
COc1ccc(C2C3=C(COC3=O)N(CCO)c3cc4c(cc32)OCCO4)cc1OC (stereo not given)	18.2% (inactive)
Nc1c(C(=O)Nc2ccccn2)sc2nc3c(cc12)C(O)CCC3 (stereo not given)	30.5% (inactive)
Cc1nc2sc(C(=O)Nc3ccc(Cl)cc3)c(N)c2cc1C(O)c1ccccc1 (stereo not given)	25.9% (inactive)
COc1ncc2cc1NS(=O)(=O)c1cccc(c1)C(=O)NCC1=CC=C(S1)c1ncnc3c1SC2=C3C	-31.8% (active)
CC(/C=C1\SC(=S)N(CC(=O)NC(Cc2c[nH]c3ccccc23)C(=O)O)C1=O)=C\c1ccccc1 (stereo not given)	112% (inactive)
C=C(C)[C@@H]1CC[C@]2(CO)CC[C@]3(C)[C@H](CC[C@@H]4[C@@]5(C)CCC(NCCc6ccc(O)cc6)C(C)(C)[C@@H]5CC[C@]43C)[C@@H]12 (stereo not given in full)	-89.9% (active)
Cn1cc(-c2nn3cc(-c4ccccc4)nc3s2)c2ccccc21	69.3% (inactive)
C#CCOc1cccc(-c2ncc3cc(NC(=O)CCl)ccc3n2)c1	-26.9% (active)
C#CC#CC#CC#CC#CC#CC#CC#CC[C@H]1OC[C@@H](COC(=O)O[C@@H](C(=O)O[C@H]2C[C@@]3(O)[C@@H](OC(=O)c4ccccc4)[C@@H]4[C@]5(OC(C)=O)CO[C@@H]5C[C@H](O)[C@@]4(C)C(=O)[C@H](OC(C)=O)C(=C2C)C3(C)C)[C@@H](NC(=O)c2ccccc2)c2ccccc2)O1	18% (inactive)
